# According to PubChem BioAssay (NCI):
# About 83,000 compounds went through this panel and 20% of them were active in at least one assay; those are over-represented in the sample as a whole.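 A percent growth of 40 corresponds to 60% growth inhibition; 0 means no net growth; -100 means all cells died. Active threshold: below 10.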 Values without a mark were called inactive. Calls of active or inactive are those of the source.
# Test system: MDA-MB-468 breast
# Assay: NCI-60 one-dose screen, 48 h (100 = growth as untreated, 0 = no growth, -100 = all killed)
# Settings: 10 µM unless noted
row,SMILES,growth
1,N#CC1(C#N)C(c2cccs2)NC(c2cccs2)C1(C#N)C#N (stereo not given),104%
2,Cc1cc(F)ccc1S(=O)(=O)Nc1cc(-c2c(O)ccc3ccccc23)c(O)c2ccccc12,-1.51% (active)
3,O=C1OCC2=C1C(c1ccccc1)c1cc3c(cc1N2CCO)CCC3 (stereo not given),15%
4,COc1cccc(-c2nn(C)c3sc(C(=O)NCCN4CCN(c5ccccc5F)CC4)cc23)c1,45.9%
5,C[C@@]1(N2C(=O)OC[C@@H]2c2ccccc2)C(=O)N([C@H](CC(=O)N2CCC(N3CCCCC3)CC2)C(=O)NCc2cccc(C(F)(F)F)c2)[C@@H]1/C=C/c1ccccc1,23.7%
6,COc1ccc(C2=NN(C(C)=O)C(c3cc(OC)c(OC)c(OC)c3)C2)cc1 (stereo not given),108%
7,Oc1ccc(-c2nnc(SCc3ccc(O)c4ncccc34)n2-c2ccccc2)cc1,-13.6% (active)
8,CNC(=O)c1c(C)oc2cc(Oc3ncnc4cc(OC)c(OC)cc34)ccc12,106%
9,CC(O)CN(CC(C)O)N(CC(C)O)CC(C)O (stereo not given),105%
10,CC(Sc1nc2sc3c(c2c(=O)n1-c1ccc(Cl)cc1)CCCC3)C(=O)Nc1nc(-c2ccc(Br)cc2)cs1 (stereo not given),105%
11,COc1cc(-c2cc(-c3ccc(C)cc3)nc3nc(N)[nH]c(=O)c23)ccc1Oc1ccnc2cc(Cl)ccc12,52.3%
12,Cc1cc(NC(=O)C2c3ccccc3C(=O)N(CC(C)C)C2c2cccs2)no1 (stereo not given),-56.6% (active)
13,CC1(C)[C@@H](OC(=O)CCC(=O)O)CC[C@]2(C)[C@H]3C(=O)C=C4[C@@H]5C[C@@](C)(C(=O)O)CC[C@]5(C)CC[C@@]4(C)[C@]3(C)CC[C@@H]12,-0.77% (active)
14,COc1cc(C(=O)c2cc(C)c3[nH]c4ccc(C)cc4c3c2C)cc(OC)c1OC,-20.1% (active)
15,O=C(Cc1ccccc1)NNc1nc(Cl)nc(N2CCN(C(c3ccccc3)c3ccccc3)CC2)n1,38.2%
16,c1ccc(CO[C@H]2CO[C@H]3[C@@H]2OC[C@@H]3Oc2ccc(Nc3ncnc4ccsc34)cc2)cc1,51.5%
17,O=S(=O)(NCCCNc1nccc(-c2c(-c3cccc(O)c3)nc3occn23)n1)c1ccc(F)cc1,100%
18,CCOC(=O)[C@@H](Cc1ccccc1)NC(=O)c1[nH]c2ccc(Cl)cc2c(=O)c1C,78%

row,SMILES,growth
1,COc1cccc2c1C(=O)c1c(O)c3c(c(O)c1C2=O)C[C@@](O)(C(=O)CO)C[C@@H]3O[C@H]1C[C@H](N)[C@@H](O)[C@H](C)O1,-57% (active)
2,COC(=O)c1[nH]cnc1/N=N/N(C)CCO,87.2%
3,CCCCCCCC(=O)SCC/C=C/[C@@H]1CC(=O)NCc2cccc(n2)C2=N[C@@](C)(CS2)C(=O)N[C@@H](C(C)C)C(=O)N1,-10.5% (active)
4,COC(=O)[C@]12CC[C@@H](C)[C@H](C)[C@@H]1C1=CC[C@@H]3[C@@]4(C)C/C(=N\O)[C@H](O)[C@@]5(C)COC(=C45)C[C@@]3(C)[C@]1(C)CC2,-71.7% (active)
5,C#CCC(C)(O)/C=C/C1=C(C)CCCC1(C)C (stereo not given),87.3%
6,CCCCCCn1c(=N)n(CC(O)COc2cccc(C)c2)c2ccccc21 (stereo not given),-68.7% (active)
7,c1csc(-c2c3ccc(=[N+]4CCCCC4)cc-3oc3cc(N4CCCCC4)ccc23)c1,-90% (active)
8,COc1nc2c(cc1S(=O)(=O)c1ccccc1)CCc1c-2cnn1-c1ccc(Cl)cc1,87.6%
9,CCOC(=O)c1[nH]c(C)c(C(=O)O)c1C,108%
10,O=C(CCCCCCN1CC(=O)N2[C@@H](c3ccc(Cl)c(F)c3)c3[nH]c4ccccc4c3C[C@H]2C1=O)NO,85.5%
11,Nc1c(C(=O)Nc2cccc3ncccc23)sc2nc3c(cc12)C(=O)CCC3,12.4%
12,CN1CCc2c(sc3ncnc(N/N=C/c4ccc(Cl)c(Cl)c4)c23)C1,-26.6% (active)
13,NC(=O)c1c(NC(=O)c2ccc(Cl)cc2)sc2c1CCC(=O)C2,88.5%
14,Cc1ccc(-c2cc(-c3ccccc3C)[nH]c(=O)c2C#N)s1,99.3%
15,CC1CCNC(C)C1 (stereo not given),99.2%
16,O=c1oc2ccc(F)cc2c(=O)n1-c1ccc(I)cc1F,-1.22% (active)
17,COc1cc(/C=C/C(=O)/C=C/c2cc(OC)c3c(c2OC)OCO3)c(OC)c2c1OCO2,23.1%
